# Compounds without any hit were thinned out: in the full panel of roughly 83,000, 20% have a hit.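 Step 1: grow cells in 96-well plates. Step 2: add test compound at a single concentration. Step 3: incubate 48 h. Step 4: record percent growth.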 A number with no mark means an inactive call. Calls of active or inactive are those of the source. Rule for the calls: active = growth percent below 10; inactive = the rest.
# Assays:
# Assay in all cases: NCI-60 one-dose screen, 48 h (100 = growth as untreated, 0 = no growth, -100 = all killed)
# Settings in all cases: 10 µM unless noted
# [1] = tested on: DU-145 prostate
# [2] = tested on: K-562 leukemia
# [3] = tested on: MALME-3M melanoma
# [4] = tested on: MDA-MB-231 breast
# [5] = tested on: RXF 393 renal
# [6] = tested on: SF-268 CNS
# [7] = tested on: SF-295 CNS
# [8] = tested on: SF-539 CNS
# [9] = tested on: UACC-257 melanoma
# [10] = tested on: M14 melanoma
# [11] = tested on: HCT-15 colon
# [12] = tested on: HT29 colon
# [13] = tested on: SNB-75 CNS
# [14] = tested on: SNB-19 CNS
# [15] = tested on: U251 CNS
# [16] = tested on: PC-3 prostate
# [17] = tested on: SK-MEL-5 melanoma
# [18] = tested on: UACC-62 melanoma
# [19] = tested on: LOX IMVI melanoma
# [20] = tested on: SK-MEL-28 melanoma
SMILES,growth [1],growth [2],growth [3],growth [4],growth [5],growth [6],growth [7],growth [8],growth [9],growth [10],growth [11],growth [12],growth [13],growth [14],growth [15],growth [16],growth [17],growth [18],growth [19],growth [20]
CCOC(=O)c1cnc2c(N=Nc3ccc(OC)cc3)c(N)nn2c1N,102%,107%,106%,101%,113%,94.2%,102%,110%,103%,110%,102%,99.3%,106%,98.6%,105%,98.7%,96.2%,97.3%,110%,
CCN1CCN(c2cc(C)nc(N(CCNc3ccnc4cc(Cl)ccc34)Cc3ccc4c(c3)OCO4)n2)CC1,26.5%,-48.4% (active),-65.8% (active),-42.4% (active),-82.5% (active),7.14% (active),-63.5% (active),-71.2% (active),-59.9% (active),-66.5% (active),-28.8% (active),-37.9% (active),-75.3% (active),29.7%,-50.4% (active),20%,-95.8% (active),-32.2% (active),-80.3% (active),-65.6% (active)
O=C(Nc1ccccc1[N+](=O)[O-])c1ccc(Cl)c(Cl)c1,102%,91.9%,93.5%,93.2%,88.1%,89.8%,93.3%,89.4%,90.8%,101%,91%,98.7%,69.6%,101%,86.1%,80.3%,84.2%,87.2%,85.9%,
O=C1Nc2ccccc2/C1=C/c1cccn1C(=O)c1ccc(Cl)s1,66.8%,36.8%,104%,50.9%,81.1%,39.4%,88.8%,62.4%,79.5%,82.2%,17.8%,80.5%,63.6%,28.4%,22.3%,33%,69.8%,94.9%,79.2%,
Cc1ccnc(Nc2ccc([N+](=O)[O-])c(NCCN3CCOCC3)n2)c1,10.1%,6.76% (active),89.3%,42.4%,70.4%,31.9%,35.8%,6.71% (active),86.2%,24.1%,8.47% (active),10.9%,56.8%,58.3%,23.2%,12.2%,-3.36% (active),37.3%,22.8%,
CN1CCN(c2ccc3nc4c(nc3c2C(F)(F)F)C(=O)c2ncccc2C4=O)CC1,-85.7% (active),-6.72% (active),-99.2% (active),-5.99% (active),38.4%,1.96% (active),-61.6% (active),-52.4% (active),-82.3% (active),-89.6% (active),-47.5% (active),-55.5% (active),5.3% (active),17.9%,0.911% (active),8.01% (active),-99.7% (active),-82.5% (active),-50.1% (active),
CCNc1ccc(-c2nc3ccccc3n3cccc23)cc1,86.7%,67.6%,92.2%,55.8%,87.7%,83.9%,69%,93.5%,84.9%,77.9%,82.5%,80%,67.6%,92.2%,82.9%,68.9%,71.2%,66.2%,73.4%,
CC1(C)CC(=O)c2c(nn(-c3ccc(Br)cc3)c2-c2cn(-c3ccccc3)nc2-c2cccnc2)C1,111%,84.4%,101%,89.7%,96.1%,97.8%,92.1%,105%,111%,98.6%,94.9%,98.1%,84.3%,92.5%,91.7%,71.7%,97.2%,76.7%,85.5%,113%
NC1=Nc2cc(OCCCCN3Cc4ccccc4C3)c(OCC3CC3)cc2C12CCCC2,65%,2.5% (active),-88.5% (active),19.3%,30.2%,56.1%,61.7%,-8.18% (active),-83.2% (active),-89.7% (active),3.13% (active),2.03% (active),71.5%,76.9%,24.2%,44.1%,-91.5% (active),50.5%,-80.7% (active),-81.4% (active)
O=C1/C(=C/c2ccccc2F)CN(C(=O)C(Cl)Cl)C/C1=C\c1ccccc1F,-63.4% (active),-2.29% (active),-47% (active),-49.1% (active),-76.3% (active),-0.301% (active),-46.2% (active),-85.9% (active),-17.5% (active),-43.7% (active),-66.5% (active),3.2% (active),-18.4% (active),-84.1% (active),-85.1% (active),-41.3% (active),-77% (active),-59% (active),-86.4% (active),-58.9% (active)
CC/C=C\CCC/C=C1/C(=O)C=C[C@@H]1C/C=C\CCCC(=O)OC,60.4%,0.856% (active),34.1%,15.3%,96.4%,31%,74.2%,95.4%,69.7%,1.66% (active),4.07% (active),-1.77% (active),82.7%,50.2%,19.7%,32.8%,-32% (active),-14.2% (active),-70.8% (active),61.3%
Clc1ccccc1-c1cnn2cc(-c3ccccc3)cnc12,87.6%,67.3%,89.9%,72.4%,87.6%,85.6%,82.9%,81.3%,86.3%,91.5%,70.1%,73.4%,74.2%,71%,82.9%,86.4%,93.2%,65.9%,94.6%,88.3%
CCOC(=O)C1=C(C)C(Cl)=N/C1=C\c1[nH]c(Cl)c(C)c1C(=O)OCC,111%,91%,107%,93%,115%,101%,111%,100%,91.4%,87.1%,99.1%,91.9%,84.5%,101%,94.1%,76.3%,96.8%,97.4%,93.9%,122%
COc1ccccc1C(=O)Nc1cccc(NC(=O)c2ccoc2C)c1,53.3%,8.76% (active),60.4%,59.4%,50.1%,48.2%,29.8%,27.2%,33.3%,13.1%,28.7%,6.04% (active),19.3%,30.4%,21.9%,30.5%,20.5%,29.7%,37.3%,60.1%
CCCC(CC)(C(=O)Nc1ccc2nc(C)cc(N)c2c1)C(=O)Nc1ccc2nc(C)cc(N)c2c1,111%,102%,105%,100%,117%,113%,108%,102%,99.7%,96.6%,110%,99.1%,100%,103%,107%,95.8%,99.5%,102%,100%,110%
FC(F)(F)Oc1cccc(-c2cnc3ccc(-c4ccncc4)nn23)c1,22.2%,31.6%,39.2%,32.9%,-29.6% (active),18.9%,17.4%,-2.61% (active),48.6%,26.8%,8.36% (active),14.7%,41.6%,23.5%,18.7%,15.5%,22.6%,-0.898% (active),9.23% (active),20%
